# AMA1 RON2 block: inhibitors of Plasmodium falciparum AMA1-RON2 interaction | AlphaScreen AMA1-biotinylated RON2 peptide binding | Potency, µM (highest dose often 58.2 µM), actives largely listed as inhibitors | 360,000 tested, 0.2% active; also: nearly all actives have a fitted effect of over 45% in size
#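 AMA1 (3D7) with his tag at 25 nM final met compounds first, then biotinylated RON2 peptide at 25 nM; detection used donor plus acceptor beads, 10 µg/mL apiece, read by AlphaScreen after 30 min at room temperature.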
# Cycloheximide cs: counter-screen hit for Shiga toxin inhibitors, cycloheximide; cell reporter, cycloheximide protein synthesis inhibition counterscreen; max response, %; 300,000 tested, 12% active; AID 2314; in the data active = max response mostly above about 13%, no sharp cut-off; inactive = mostly below about 14%; also: read at 38.3 µM for the half of the compounds with a filed dose
# Shiga inhibitor: inhibitors of Shiga toxin in Vero cells; Vero cells, Shiga toxin protein synthesis inhibition reporter; 290,000 tested, 9.2% active; inhibition, % at 38.7 µM; in the data active = inhibition mostly above about 28%, no sharp cut-off; inactive = mostly below about 43%
# Pf growth 96h: P. falciparum growth inhibition at 96 hours. P. falciparum luciferase reporter growth, 96 h. Potency, µM (highest dose often 28.7 µM), most hits filed as inhibitors. 320,000 tested, 6.9% active. AID 504834
#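 P. falciparum expressing integrated firefly luciferase, in erythrocytes at 2% hematocrit, 0.05% parasitemia, incubated with compounds 96 h at 37 C, 5% CO2. Growth inhibition read as loss of luminescence; two-generation exposure targets delayed-death apicoplast inhibitors.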
# Pf growth 48h: P. falciparum growth inhibition at 48 hours (one generation) | P. falciparum luciferase growth in erythrocytes, 48 h | Potency, µM (titrated, usually from 28.7 µM), usual class: inhibitors | 310,000 tested, 5.9% active
#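 Read-out is firefly luciferase luminescence from an integrated reporter in P. falciparum, so falling signal marks reduced parasite growth. Infected erythrocytes were at 2% hematocrit and 0.1% parasitemia (final) in Albumax-supplemented RPMI 1640.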
# HCV inh: inhibitors of hepatitis C virus infection; Potency, µM (titrated, usually from 41.8 µM), most hits filed as inhibitors; Huh7.5.1 HCVcc-Cre infection, luciferase reporter, 44 h; 340,000 tested, 3.4% active
#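 Whole-lifecycle infectious HCVcc-Cre system; cells 1,000/well, compound then virus (~0.5 moi) added 4 h after plating, 44 h culture. Luciferase read 15 sec following 15 min substrate incubation, room temp.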
# A number is an active result; - = inactive; ? = inconclusive; . = no result shown; [ ] = remark or other dose. The list is not random: actives were taken first. Their share in the collection is about 21%. Unless noted, calls follow the shape of the dose curve; as a rule, active = well fitted curve in the direction sought with a large enough effect; inconclusive = small, poorly fitted or top-dose-only effect, or another doubt; inactive = no such curve, though single readings can be large; an effect the other way counts as inactive or inconclusive.
SMILES,AMA1 RON2 block,Cycloheximide cs,Shiga inhibitor,Pf growth 96h,Pf growth 48h,HCV inh
C#CCOc1ccccc1CNC1CCN(Cc2ccccc2)CC1,-,-,-,13µM,9.3µM,?
Cc1ccc(O)c(N=Cc2cc(Cc3ccccc3)cc([N+](=O)[O-])c2O)c1,?,-,-,?,?,-
COc1cc(C(=O)Nc2ccc3oc(-c4cccnc4)nc3c2)cc(OC)c1OC,-,-,-,?,-,?
CCN(CC)c1ccc2cc(-c3nc(-c4ccc(OC)cc4)cs3)c(=O)oc2c1,-,-,-,-,-,-
C/C(=N\NC(=O)C(=O)Nc1c(C)n(C)n(-c2ccccc2)c1=O)c1ccncc1,-,-,-,-,-,-
CC1CCN(S(=O)(=O)N2CCN(C(=O)c3ccc4c(c3)OCO4)CC2)CC1,-,-,-,?,-,-
O=C(CCc1nnc2n(Cc3ccc(F)cc3)c(=O)c3ccccc3n12)N1CCN(c2ccccn2)CC1,-,-,-,-,?,14.1µM
O=C(Nc1cnccn1)Nc1cccc(Cl)c1Cl,-,26,-,?,-,-
Cc1cc(NCCCN(C)C)n2c(nc3ccccc32)c1C#N,-,-,-,-,-[0.00184 µM],?
CCCC(=O)N1CCC1(C)C(=O)NS(=O)(=O)c1ccccc1Cl (stereo not given),-,.,.,.,.,.
CCOC(=O)C1CCCN(S(=O)(=O)c2ccc(S(=O)(=O)N3CCCC3)cc2)C1 (stereo not given),-,.,.,-,?,1.4µM
Cc1cccc(C(=O)NNC(=O)c2ccc(F)cc2)c1,-,14,-,?,-,-
O=C(c1ccc(Cn2c(=O)[nH]c3ccccc3c2=O)cc1)N1CCN(c2ccccc2)CC1,-,-,-,3.29µM,?,-
COc1ccc(C(=O)OCCCN(C)C)cc1OC,-,45,-,-,-,-
Cn1cccc1C(=O)/C(C#N)=C/c1ccc(F)cc1,-,19,-,-,.,-
O=S(=O)(Cc1ccccc1Cl)NCCc1ccc(F)cc1,-,-,-,-,-,-
O=C(NC1CCN(Cc2ccc(Cl)cc2)CC1)c1cn(-c2ccccc2)nc1-c1cccnc1,-,.,.,?,1.9µM,11µM
CN1c2ccccc2-c2nc3ccccc3n2C1c1ccccn1 (stereo not given),-,-,-,.,9.3µM,-
CCO[C@@H]1OC(C(=O)N2CCN(C)CC2)=C[C@H](C(C)(C)C)[C@H]1CCCO,-,-,-,-,-,-
CSc1c(CC(=O)Nc2ccc(F)cc2)n(Cc2ccccc2)c2ccccc12,-,-,-,13µM,7.4µM,-
Cc1oc2cc(O)ccc2c(=O)c1Oc1ccc2ccccc2c1,-,-,38,-,-,-
Cc1ccc(N(CC(=O)NCCc2ccccc2)C(=O)CCC(=O)Nc2cc(C)ccn2)cc1,-,-,-,-,-,-
O=[N+]([O-])c1ccccc1S(=O)(=O)NCc1ccc(F)cc1,-,-,-,-,-,-
CCOC(=O)c1[nH]c(C)c(CC(C)C)c1C,-,20,-,-,-,?
COc1ccccc1CN1C[C@@H]2C[C@@H](c3cccc(C)n3)N3CCC[C@@]23C1=O,-,-,-,-,?,-
SMILES,AMA1 RON2 block,Cycloheximide cs,Shiga inhibitor,Pf growth 96h,Pf growth 48h,HCV inh
CC1CN(C(=O)c2ccc(-c3cccc(C(F)(F)F)c3)o2)CC(C)O1 (stereo not given),-,.,.,?,13µM,?
CC1(C)CC(=O)C=C(C(=O)NC2CCCc3c2cnn3-c2cc(F)cc(F)c2)O1 (stereo not given),-,-,-,-,-,-
CCN(CC)c1ccc2cc(-c3nc4ccccc4n3C)c(=O)oc2c1,-,36.9,80.5,-,.,?
COc1ccc(-c2noc(COc3ccc4ccccc4c3Br)n2)cc1OC,-,-,-,-,-,?
Cc1ccc(OCc2cc(C(=O)N3CCC(Oc4cccnc4)CC3)no2)cc1C,-,-,-,?,-,-
COC(=O)c1sc(-c2ccc(Cl)cc2)cc1N,-,66,80,-,-,-
CN(C)c1ccc(NC(=O)COC(=O)CNC(=O)c2cccs2)cc1,-,.,.,-,-,-
O=C(COC(=O)COc1ccc(Cl)cc1)NC1CC1,-,.,.,-,-,-
CC(=O)Nc1ccccc1C(=O)OCc1ccc(C(=O)c2ccccc2)cc1,-,24,-,-,-,?
CCOC(=O)c1ccc(NC(=O)CN(c2ccc(C)cc2)S(=O)(=O)c2c(C)nn(C)c2C)cc1,-,-,-,.,10µM,-
CCN(CC)C(C)C#CCC(c1ccccc1)c1ccccc1 (stereo not given),.,-,-,?,?,.
CC(C)(C)NC(=O)CN1CCCN(C(=O)COc2ccc(Cl)c3ccccc23)CC1,-,.,.,?,12µM,-
CCCOc1ccc(/C=C/C(=O)N2CCN(c3ccccn3)CC2)cc1,-,-,-,-,?,-
CC(Oc1ccccc1)C(=O)N1CCN=C1SCc1ccc(F)cc1 (stereo not given),-,-,-,-,?,-
c1ccc(Oc2cc(-c3ccccc3)nc(-c3ccccc3)n2)cc1,-,-,-,?,-,-
Cc1ccc(NC(=O)C2CCCN(c3ncccn3)C2)c(C)c1 (stereo not given),-,33.2,49.0,13.1µM,-,-
Cc1cc(SCC(=O)Nc2c(C)n(C)n(-c3ccccc3)c2=O)nc2ccccc12,-,-,-,?,-,-
CC1CN(C(=O)CSc2nc(N)c(NC(=O)c3ccc(C(F)(F)F)cc3)c(=O)[nH]2)CC(C)O1 (stereo not given),-,.,.,.,.,.
O=C(Nc1cccnc1)c1ccc(COc2ccccc2Br)cc1,-,24,-,-,?,?
CCOC(=O)Cc1csc(NC(=O)Nc2cccs2)n1,-,37.3,48.4,-,-,-
O=C(Nc1nc2nccc(-c3ccccc3)n2n1)c1ccccc1,-,22.0,-,-,-,-
N#Cc1ccccc1S(=O)(=O)Nc1ccc2c(c1)C(=O)OC2,-,-,-,-,-,-
CC/C(=N\NC(=O)CNC(=O)/C=C/c1ccc(OC)cc1)c1ccccc1,-,-,-,-,-,-
Cc1ccc(Cn2ccnc2C(=O)Nc2ccccc2)cc1,-,27,87,-,-,-
c1ccc(-c2csc(-n3cccn3)n2)cc1,-,51,-,-,-,-
O=C1c2c(O)cc(O)cc2O[C@H](c2ccc(O)c(O)c2)[C@@H]1O,.,-,-,.,.,.
O=C(Nc1ccccc1Cl)C(Cl)C(=O)c1ccccc1 (stereo not given),-,48,102,-,-,-

# Compound activity deposited in PubChem BioAssay by National Center for Advancing Translational Sciences (NCATS).
